The record followed here is PubChem BioAssay (NCATS).

Test [1] concerns the target DNA dC->dU-editing enzyme APOBEC-3G (Homo sapiens) (UniProt Q9HC16). The test can be described thus: qHTS for inhibitors of Vif-A3G interactions: Validation (AID 588379). Further: 0% is about no effect. In outline: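 HeLa cells stably expressing Vif and A3G-eYFP, 700 cells/well, incubated overnight at 37 deg C, then exposed to compound overnight at 37 deg C. Inhibition of Vif-mediated degradation read as increased yellow fluorescence (Ex 488/Em 500-530) by laser-scanning cytometry.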
On the technique in general: Quantitative high-throughput screening tests each substance at several concentrations.

Test [2] concerns the target Rap guanine nucleotide exchange factor 3 (Homo sapiens) (UniProt O95398). The test can be described thus: Confirmatory qHTS for antagonist of cAMP-regulated guanine nucleotide exchange factor 3 (EPAC1) (AID 1645880). Further: nearly all actives have a fitted effect of over 55% in size. Further: potency means the concentration at half of the fitted maximal effect.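 On activity, negative = inhibition: plate controls were DMSO only for no effect and full effect of the ATA control for full effect.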 The note with it: EPAC1 Rap1B-BODIPY-GDP exchange, fluorescence; activity, negative = inhibition: at 115 µM (top of the series). In outline:
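Nucleotide exchange uses 100 nM EPAC1, 250 nM RAP1B-BODIPY-GDP and 50 uM GDP, with compounds in a concentration-titration series. After 5 min at room temperature, fluorescence (480 nm ex/540 nm em) is read every 5 min for 30 min. Data are normalized to control ATA and DMSO.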

For test [3] the target is unchanged. The test is described as follows: Confirmatory qHTS for agonist of cAMP-regulated guanine nucleotide exchange factor 3 (EPAC1) (AID 1645881). Further: nearly all actives have a fitted effect of over 75% in size. Further: potency means the concentration at half of the fitted maximal effect.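 On activation: EPAC1 catalysed release of BODIPY-GDP from Rap1B seen as fluorescence loss; 100% = effect of cAMP agonist control.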
Test [4] concerns the target Rap guanine nucleotide exchange factor 4 (Homo sapiens) (UniProt Q8WZA2). The test is described as follows: Confirmatory qHTS for agonist of cAMP-regulated guanine nucleotide exchange factor 4 (EPAC2) (AID 1645884).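 Further: nucleotide exchange releases bodipy-GDP from Rap1 and this lowers its fluorescence; nearly all actives have a fitted effect of over 65% in size.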 Further: potency means the concentration at half of the fitted maximal effect. On activation: on the % scale 0 is the no-effect control and ±100 the full control effect.
Test [5] has the same target. The test is described as follows: Confirmatory qHTS for antagonist of cAMP-regulated guanine nucleotide exchange factor 4 (EPAC2) (AID 1645885). Further: nearly all actives have a fitted effect of over 25% in size. Further: potency means the concentration at half of the fitted maximal effect. On activity change, negative = inhibition: on the % scale 0 is the no-effect control and ±100 the full control effect.
The target of test [6] is Tumor susceptibility gene 101 protein (Homo sapiens) (UniProt Q99816). The test is described as follows: qHTS Assay for Iinhibitors of HIV-1 Budding by Blocking the Interaction of PTAP/TSG101: Hit Validation (AID 651600). Further: nearly all actives have a fitted effect of over 70% in size. Further: potency means the concentration at half of the fitted maximal effect. In outline:
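FITC-PTAP peptide (50 nM final) binding to Tsg101 binding domain (10 uM final) was measured by polarization after 20 min at r.t. with compounds, in 10 mM HEPES pH 7.5 buffer with 0.15 M NaCl and 0.01% Tween 20.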

For test [7], the target named is Rap guanine nucleotide exchange factor 3 (Homo sapiens) (UniProt O95398). The test can be described thus: Counterscreen qHTS for agonist of cAMP-regulated guanine nucleotide exchange factor 3 (EPAC1) (AID 1645889). Further: nearly all actives have a fitted effect of over 40% in size. Further: potency means the concentration at half of the fitted maximal effect. On activation: % of control where 0% means no effect. In outline: (§1)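 Rap1B–BODIPY-GDP (250 nM) with 50 uM GDP; compounds pin-transferred to 9.74 nM–152 uM final (activator) or from 7.32 nM upwards (inhibitor). Fluorescence Ex/Em 480/540 nm read at 5 and 30 min, then after adding cAMP or buffer, at room temperature.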
Rap guanine nucleotide exchange factor 3 (Homo sapiens), sequence (O95398 whole entry, looked up): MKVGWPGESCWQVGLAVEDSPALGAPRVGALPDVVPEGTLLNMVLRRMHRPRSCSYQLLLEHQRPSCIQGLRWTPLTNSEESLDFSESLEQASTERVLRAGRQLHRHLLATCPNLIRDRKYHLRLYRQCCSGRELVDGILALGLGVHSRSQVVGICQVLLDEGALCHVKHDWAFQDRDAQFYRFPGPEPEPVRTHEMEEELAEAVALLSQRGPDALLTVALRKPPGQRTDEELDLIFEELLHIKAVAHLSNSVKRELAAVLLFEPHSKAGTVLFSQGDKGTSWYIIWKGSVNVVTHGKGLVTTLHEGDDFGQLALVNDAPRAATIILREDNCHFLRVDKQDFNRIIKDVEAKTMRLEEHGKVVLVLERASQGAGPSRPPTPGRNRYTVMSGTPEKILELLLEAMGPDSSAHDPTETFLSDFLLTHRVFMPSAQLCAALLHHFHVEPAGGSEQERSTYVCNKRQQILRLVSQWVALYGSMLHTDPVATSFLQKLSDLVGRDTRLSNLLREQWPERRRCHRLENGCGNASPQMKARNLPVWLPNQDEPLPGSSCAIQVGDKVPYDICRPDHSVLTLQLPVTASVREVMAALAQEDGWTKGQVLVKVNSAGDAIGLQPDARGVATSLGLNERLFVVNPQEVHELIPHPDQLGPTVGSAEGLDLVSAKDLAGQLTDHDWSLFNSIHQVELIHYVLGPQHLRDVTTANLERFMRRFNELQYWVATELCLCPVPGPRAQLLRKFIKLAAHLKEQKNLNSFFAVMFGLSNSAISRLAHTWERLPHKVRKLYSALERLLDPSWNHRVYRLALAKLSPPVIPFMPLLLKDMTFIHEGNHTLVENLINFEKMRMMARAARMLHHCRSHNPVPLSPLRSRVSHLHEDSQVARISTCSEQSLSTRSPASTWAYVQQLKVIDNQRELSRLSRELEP
On the technique in general: Counterscreens check selectivity or assay interference.

The target of test [8] is Lysosomal acid glucosylceramidase (Homo sapiens) (UniProt P04062). The test can be described thus: Glucocerebrosidase-p2 (AID 348; in the data active means potency below about 10 µM; further: potency means the concentration at half of the fitted maximal effect). The note with it: purified GBA, blue fluorogenic substrate, 40 min. In outline:
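Compounds titrated from 0.6 nM upwards against 0.2 nM enzyme in pH 5.9 citric acid/KH2PO4, taurocholate, tween-20; blue fluorogenic substrate 80 uM, 40 min room temperature, stopped and read Ex 365/Em 440 for AC50.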

The target in test [9] is Cytochrome P450 1A2 (Homo sapiens) (UniProt P05177). The test is described as follows: p450-cyp1a2 (AID 410; calls by dose curve; further: potency means the concentration at half of the fitted maximal effect). Summed up:
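20nM CYP1A2 with 100uM Luciferin-ME (at Km) in 100mM KPO4; compound preincubated 10 min, NADPH regeneration added, 60 min at room temperature. Luciferin quantified by luminescence after detection reagent; normalized to 57 uM furafylline.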

Test [10] in a line: Stat Signaling Pathway (AID 446; active means well fitted curve in either direction with a large enough effect, not every such curve was filed as active;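 further: ME-180 cervical cancer cells given 40 pM IL-6 alongside compound; SIE-controlled beta-lactamase reporter measured as 460/530 nm FRET emission ratio; on the % scale 0 is the no-effect control and ±100 the full control effect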). Summed up: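 ME-180 cells carrying a SIE-driven beta-lactamase reporter are stimulated with 40 pM IL-6 for 5 h at 37C in the presence of compound. The 460/530 nm FRET substrate ratio is read after 2.5 h at RT. Data are normalised to 300 pM IL-6 and to 125 nM JAK inhibitor controls.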
The target in test [11] is Glucocorticoid receptor (Homo sapiens) (UniProt P04150). The test is described as follows: GR-GFP Redistribution (AID 450;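 active means compounds whose dose series gives a full or clear partial fitted curve of increased nuclear translocation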; further: potency means the concentration at half of the fitted maximal effect). As to conditions: U2OS GR-GFP nuclear translocation, laser cytometry, 2 h.
Glucocorticoid receptor (Homo sapiens), sequence (P04150 whole entry, looked up, the tested form may be a part): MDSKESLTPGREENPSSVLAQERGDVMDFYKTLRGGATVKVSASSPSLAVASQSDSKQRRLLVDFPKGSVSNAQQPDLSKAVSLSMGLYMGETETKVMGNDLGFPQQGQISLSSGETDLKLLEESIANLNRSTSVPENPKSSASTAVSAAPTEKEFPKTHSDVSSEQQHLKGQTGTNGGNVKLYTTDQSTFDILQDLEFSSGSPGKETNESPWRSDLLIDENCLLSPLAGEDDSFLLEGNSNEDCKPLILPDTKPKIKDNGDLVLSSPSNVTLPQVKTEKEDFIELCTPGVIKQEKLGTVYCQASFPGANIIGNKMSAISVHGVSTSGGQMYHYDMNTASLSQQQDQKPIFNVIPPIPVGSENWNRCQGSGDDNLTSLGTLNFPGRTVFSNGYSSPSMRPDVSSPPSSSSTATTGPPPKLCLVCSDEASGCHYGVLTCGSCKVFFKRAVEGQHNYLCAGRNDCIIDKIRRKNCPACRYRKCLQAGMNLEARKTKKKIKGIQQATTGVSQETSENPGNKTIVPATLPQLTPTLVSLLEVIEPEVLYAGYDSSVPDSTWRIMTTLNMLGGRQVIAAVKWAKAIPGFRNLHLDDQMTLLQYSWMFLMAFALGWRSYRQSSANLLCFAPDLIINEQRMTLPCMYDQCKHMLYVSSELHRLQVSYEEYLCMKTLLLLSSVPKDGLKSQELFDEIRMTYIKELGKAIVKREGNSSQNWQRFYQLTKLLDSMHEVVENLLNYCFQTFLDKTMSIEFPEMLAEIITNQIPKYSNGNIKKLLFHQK
Test [12] has the same target. The test is described as follows: GR-EFC Redistribution (AID 451; calls by dose curve; further: potency means the concentration at half of the fitted maximal effect). As to conditions: CHO-K1 GR-EFC translocation, beta-gal luminescence, 2 h. Summed up: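 CHO-K1 cells expressing nuclear EA and GR-ED fragments of b-gal; compounds titrated up to 46 uM final, 2 h at 37 C. GR nuclear translocation read as complemented b-gal luminescence after 1 h RT detection.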
For test [13], the target named is Mitogen-activated protein kinase 10 (Mus musculus) (UniProt Q61831). The test is described as follows: JNK3 AlphaScreen Assay (AID 530; active means well fitted curve in either direction with a large enough effect, not every such curve was filed as active;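 further: kinase came from lysate of stimulated human HepG2 cells; signal reports phosphorylation of biotinylated GST-cJun 1-79 at Ser73 with 10 µM ATP; on the % scale 0 is the no-effect control and ±100 the full control effect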). In outline: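 Pre-activated (IL-1β/TNFα) JNK3 in HepG2 lysates phosphorylates biotin-GST-cJun(1-79), 10 uM ATP; anti-phospho-cJun(Ser73) AlphaScreen read at room temperature, pH 7.6 Tris buffer. Compounds pre-incubated 15 min as titrations.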
In general terms: In Alpha technology, singlet oxygen from a donor bead excites a nearby acceptor bead.

Test [14] concerns the target Cytochrome P450 3A4 (Homo sapiens) (UniProt P08684). The test is described as follows: qHTS Assay for Activators of Cytochrome P450 3A4 (AID 885). Further: nearly all actives have a fitted effect of over 65% in size. Summed up: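 Human CYP3A4 (20 nM) with Luciferin-PPXE at 25 uM (its KM) in 200 mM KPO4; 10 min compound preincubation, then NADPH regeneration and 60 min reaction at RT. Luciferin read by luminescence; normalized to 57 uM ketoconazole full inhibition.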

Test [15] concerns the target Cytochrome P450 2C19 (Homo sapiens) (UniProt P33261). The test can be described thus: qHTS Assay for Inhibitors and Substrates of Cytochrome P450 2C19 (AID 899). Further: potency means the concentration at half of the fitted maximal effect; nearly all actives have a fitted effect of over 60% in size. Summed up: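 Luminescent read-out of luciferin formed from Luciferin-H EGE (10uM, equal to KM). Enzyme 5nM in 50mM KPO4; compound added, 10 min at 37C, then NADPH regenerating system for 60 min at 37C. Full inhibition defined by 57uM ketoconazole.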

In test [16] the target is Rap guanine nucleotide exchange factor 3 (Homo sapiens) (UniProt O95398). The test can be described thus: Counterscreen qHTS for antagonist of cAMP-regulated guanine nucleotide exchange factor 3 (EPAC1) (AID 1645888).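 Further: fluorescence loss as bound BODIPY-GDP is released from Rap1B; % of control where 0% means no effect.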 Summed up:
as §1

A number with no mark means an inactive call. Records with an inconclusive call do not appear. Activity calls are given as the source filed them. Unless noted, the call rests on the fitted dose curve; in most records, active means well fitted curve in the direction sought with a large enough effect; inconclusive means small, poorly fitted or top-dose-only effect, or another doubt; inactive means no such curve, though single readings can be large; an effect the other way counts as inactive or inconclusive.

Rap guanine nucleotide exchange factor 4 (Homo sapiens), sequence (Q8WZA2 whole entry, looked up): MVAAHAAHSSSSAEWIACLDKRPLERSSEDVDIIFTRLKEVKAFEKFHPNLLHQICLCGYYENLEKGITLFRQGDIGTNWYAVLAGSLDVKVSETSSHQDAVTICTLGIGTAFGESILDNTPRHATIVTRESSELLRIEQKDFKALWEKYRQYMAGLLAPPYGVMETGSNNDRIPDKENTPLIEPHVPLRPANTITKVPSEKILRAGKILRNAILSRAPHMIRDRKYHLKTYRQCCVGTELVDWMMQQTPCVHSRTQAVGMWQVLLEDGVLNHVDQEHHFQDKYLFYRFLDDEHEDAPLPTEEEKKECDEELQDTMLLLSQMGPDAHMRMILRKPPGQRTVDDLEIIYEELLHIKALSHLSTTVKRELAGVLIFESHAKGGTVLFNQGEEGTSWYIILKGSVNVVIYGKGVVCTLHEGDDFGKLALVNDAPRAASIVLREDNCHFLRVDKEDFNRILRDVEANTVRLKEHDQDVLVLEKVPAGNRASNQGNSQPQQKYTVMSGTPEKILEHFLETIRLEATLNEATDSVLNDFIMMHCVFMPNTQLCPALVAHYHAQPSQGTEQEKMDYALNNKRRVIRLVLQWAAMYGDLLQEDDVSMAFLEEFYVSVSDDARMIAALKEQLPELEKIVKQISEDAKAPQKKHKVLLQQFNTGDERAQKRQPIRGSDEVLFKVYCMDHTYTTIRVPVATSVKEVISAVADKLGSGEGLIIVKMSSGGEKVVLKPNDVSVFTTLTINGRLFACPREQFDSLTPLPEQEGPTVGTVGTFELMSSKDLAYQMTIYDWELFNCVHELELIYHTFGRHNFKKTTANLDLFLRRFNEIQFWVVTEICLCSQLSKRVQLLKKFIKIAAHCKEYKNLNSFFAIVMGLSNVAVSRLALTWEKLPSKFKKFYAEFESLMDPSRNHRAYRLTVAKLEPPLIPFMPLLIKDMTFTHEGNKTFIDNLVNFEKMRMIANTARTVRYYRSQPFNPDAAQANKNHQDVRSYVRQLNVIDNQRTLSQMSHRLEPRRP
Tumor susceptibility gene 101 protein (Homo sapiens), sequence (Q99816 whole entry, looked up, the tested form may be a part): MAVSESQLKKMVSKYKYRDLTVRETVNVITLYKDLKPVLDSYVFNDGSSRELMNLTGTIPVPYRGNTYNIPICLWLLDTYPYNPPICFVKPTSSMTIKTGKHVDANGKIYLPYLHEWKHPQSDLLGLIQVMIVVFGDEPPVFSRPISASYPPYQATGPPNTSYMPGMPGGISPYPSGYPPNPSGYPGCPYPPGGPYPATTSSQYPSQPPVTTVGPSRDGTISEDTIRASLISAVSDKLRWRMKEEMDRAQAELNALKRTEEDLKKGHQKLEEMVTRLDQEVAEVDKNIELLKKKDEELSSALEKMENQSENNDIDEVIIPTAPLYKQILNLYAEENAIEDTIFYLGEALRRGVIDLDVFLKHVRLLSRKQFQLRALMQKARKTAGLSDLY
Cytochrome P450 3A4 (Homo sapiens), sequence (P08684 whole entry, looked up): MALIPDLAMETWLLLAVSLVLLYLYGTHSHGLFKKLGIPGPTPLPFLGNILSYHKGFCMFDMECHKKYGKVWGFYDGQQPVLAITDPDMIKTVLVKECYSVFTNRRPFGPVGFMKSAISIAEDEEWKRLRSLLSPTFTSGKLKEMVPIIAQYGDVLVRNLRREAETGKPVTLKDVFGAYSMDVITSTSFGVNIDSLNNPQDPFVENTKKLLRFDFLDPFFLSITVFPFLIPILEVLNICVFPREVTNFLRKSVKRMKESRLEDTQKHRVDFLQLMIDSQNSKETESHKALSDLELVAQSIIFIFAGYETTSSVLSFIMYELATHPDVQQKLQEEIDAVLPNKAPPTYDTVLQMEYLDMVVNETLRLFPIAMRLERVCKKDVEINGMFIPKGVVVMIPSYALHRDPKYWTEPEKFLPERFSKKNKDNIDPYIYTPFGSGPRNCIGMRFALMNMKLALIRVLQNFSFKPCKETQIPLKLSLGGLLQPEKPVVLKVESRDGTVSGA
DNA dC->dU-editing enzyme APOBEC-3G (Homo sapiens), sequence (Q9HC16 whole entry, looked up): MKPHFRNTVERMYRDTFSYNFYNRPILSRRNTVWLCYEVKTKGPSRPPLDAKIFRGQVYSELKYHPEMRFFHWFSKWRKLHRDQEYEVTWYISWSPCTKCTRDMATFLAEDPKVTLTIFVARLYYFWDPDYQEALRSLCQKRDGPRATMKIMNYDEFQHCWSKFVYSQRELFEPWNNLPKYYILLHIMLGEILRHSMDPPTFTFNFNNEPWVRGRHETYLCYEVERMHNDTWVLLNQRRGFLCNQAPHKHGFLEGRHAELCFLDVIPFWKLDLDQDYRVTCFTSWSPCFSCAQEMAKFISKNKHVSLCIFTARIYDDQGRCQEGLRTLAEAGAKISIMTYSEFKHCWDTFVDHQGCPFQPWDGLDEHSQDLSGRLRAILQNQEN
Cytochrome P450 2C19 (Homo sapiens), sequence (P33261 whole entry, looked up): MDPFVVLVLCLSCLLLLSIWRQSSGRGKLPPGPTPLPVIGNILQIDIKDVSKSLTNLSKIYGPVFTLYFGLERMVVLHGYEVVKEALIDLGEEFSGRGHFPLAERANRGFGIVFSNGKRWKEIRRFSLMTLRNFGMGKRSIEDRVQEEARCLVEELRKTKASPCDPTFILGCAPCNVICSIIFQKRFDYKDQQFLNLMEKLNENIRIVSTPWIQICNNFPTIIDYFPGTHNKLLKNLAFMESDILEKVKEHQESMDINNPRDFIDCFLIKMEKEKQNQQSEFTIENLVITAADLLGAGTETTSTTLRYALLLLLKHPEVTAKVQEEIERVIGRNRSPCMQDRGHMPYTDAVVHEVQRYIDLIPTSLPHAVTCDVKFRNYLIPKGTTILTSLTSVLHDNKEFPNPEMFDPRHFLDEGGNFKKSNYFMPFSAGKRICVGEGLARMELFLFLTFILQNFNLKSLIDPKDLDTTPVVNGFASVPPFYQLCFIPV
Cytochrome P450 1A2 (Homo sapiens), sequence (P05177 whole entry, looked up): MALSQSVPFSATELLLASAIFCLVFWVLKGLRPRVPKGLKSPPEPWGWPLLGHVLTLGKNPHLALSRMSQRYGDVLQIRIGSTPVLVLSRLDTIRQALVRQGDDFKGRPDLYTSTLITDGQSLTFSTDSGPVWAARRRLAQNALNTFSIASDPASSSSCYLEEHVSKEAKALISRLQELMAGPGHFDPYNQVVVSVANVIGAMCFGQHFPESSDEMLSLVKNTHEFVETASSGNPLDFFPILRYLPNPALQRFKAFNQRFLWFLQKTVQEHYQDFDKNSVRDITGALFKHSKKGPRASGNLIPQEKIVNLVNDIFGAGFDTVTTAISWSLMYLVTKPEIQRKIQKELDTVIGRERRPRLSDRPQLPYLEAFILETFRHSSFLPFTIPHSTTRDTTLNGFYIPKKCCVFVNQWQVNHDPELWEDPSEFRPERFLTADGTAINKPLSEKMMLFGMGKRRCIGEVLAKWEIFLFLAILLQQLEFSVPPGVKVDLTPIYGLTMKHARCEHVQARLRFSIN

`C=C1CCC(O)C/C1=C\C=C1/CCCC2(C)C1CCC2C(C)/C=C/C(C)C(C)C` (centres undefined): in test [1], the outcome was inactive. The Potency result in test [2], in test [3], in [4] and in test [5] was “inactive” in each case.
As to `N=c1c(S(=O)(=O)c2ccc(Br)cc2)cc2c(=O)n3ccccc3nc2n1Cc1ccccc1`, the Potency result in test [6], in test [3] and in [5] was “inactive” in each case. For the same compound, the Potency in test [2] was 50.1 µM (active). Moreover, the activation in [4] was -5.31% [at 17.1 µM, percent relative to cAMP agonist control]; in test [7], 9.82% [at 30.8 µM].
On to `O=c1cnc2cnc(Oc3ccccc3)nc2n1Cc1cccs1`, for which the Potency in [8] is > 11.4 µM; in test [9], 7.94 µM (active); in test [11], > 9.22 µM; in test [12], > 46 µM; in test [15] it was 1.26 µM (active); in [5], 15.6 µM (active). Moreover, the result in [10] and in test [14] was inactive. The Potency entry in test [13], in [2], in [3] and in test [4] was “inactive” throughout.
With `CCOC(=O)C(C)Sc1ncnc2c1nnn2-c1ccc(F)cc1` (centres undefined), the Potency result in test [2] and in [3] was “inactive” throughout. Also, in [4], the activation was 3.03% [at 17.1 µM, percent relative to cAMP agonist control]. Besides, the activity change, negative = inhibition in test [16] is -4.79% [at 30.8 µM].
Consider `Nc1ccc2cc3[nH]c4cc(N)ccc4c3nc2c1`, for which the Potency in [6] was 0.366 µM (active); in test [3] it was 100 µM (active); in test [4], 100 µM (active); in test [7], 63.1 µM (active). The Potency result in test [2] and in test [5] was “inactive” each time.
As for `O=C(O)c1ccc(/C=N/Nc2cccc(C(F)(F)F)c2)cc1`, the Potency entry in test [2], in [3], in test [4] and in test [16] was “inactive” each time.
In the case of `COc1ccc(C(C#N)N2CCC(c3ccccc3)=N2)cc1OC` (centres undefined), the Potency result in [2], in test [3], in [4] and in [16] was “inactive” each time.
Consider `CC(C)NC(=O)c1sc(=S)n2c1[nH]c(=O)c1ccc(C(=O)NCCc3ccc(Cl)cc3)cc12`, for which, in test [2], the Potency is 50.1 µM (active). For the same compound, the Potency entry in test [3] is “inactive”. Further, the activation in [4] is 4.17% [at 17.1 µM, percent relative to cAMP agonist control]. Moreover, the activity change, negative = inhibition in [16] is -15.1% [at 30.8 µM].
On to `O=C(Nc1cccc(Cl)c1N1CCOCC1)c1cccs1`, for which the Potency result in [2], in test [3], in [4] and in test [16] was “inactive” in each case.
